Active and inactive are the calls of the source. The calls were made as follows: active = hit-call score of the fitted dose curve at least 0.9, where 1 is the maximum; inactive = score below 0.9.
Tests used:
[1] = BSK_KF3CT_SRB: Viability Assessment in the BioMAP Diversity Plus: KF3CT Assay (AID 2283069); settings: primary human keratinocytes with fibroblasts
How it was run: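 Overt cytotoxicity is assessed as total protein by sulforhodamine B staining in parallel human skin co-cultures at 24 h after dosing. DMSO serves as negative control and baseline.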

[2] = read-out: Interleukin-1 alpha (IL1a), IL1A (gene 3552); assay: BSK_KF3CT_IL1a: BioMAP Diversity Plus: KF3CT Assay for Interleukin-1 alpha (IL1a) Biomarker Activity (AID 2283070); settings: primary human keratinocytes with fibroblasts; actives raise or lower the signal
How it was run: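 Readout is IL-1a level by ELISA, compared bidirectionally with DMSO as baseline. Cells: human keratinocytes co-cultured with foreskin fibroblasts, harvested 24 h post-dose.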

[3] = read-out: TIMP metallopeptidase inhibitor 2 (TIMP2), TIMP2 (gene 7077); assay: BSK_KF3CT_TIMP2: BioMAP Diversity Plus: KF3CT Assay for TIMP metallopeptidase inhibitor 2 (TIMP2) Biomarker Activity (AID 2283071); settings: primary human keratinocytes with fibroblasts; actives raise or lower the signal
How it was run: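 Measurements come from ELISA detection of TIMP-2 at 24 hours in a dosed human keratinocyte and foreskin fibroblast co-culture. DMSO serves as negative control and baseline.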

[4] = read-out: C-C motif chemokine 2 (Homo sapiens) (UniProt P13500); assay: BSK_KF3CT_MCP1: BioMAP Diversity Plus: KF3CT Assay for Monocyte Chemoattractant Protein 1 (MCP1/CCL2) Biomarker Activity (AID 2283073); settings: primary human keratinocytes with fibroblasts; actives raise or lower the signal
How it was run: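 ELISA read-out of MCP-1, 24 h post-dose, in primary human skin keratinocytes co-cultured with fibroblasts. Parallel SRB staining monitors cytotoxicity; changes fitted both directions relative to DMSO.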

[5] = read-out: Matrix Metallopeptidase 9 (MMP9), MMP9 (gene 4318); assay: BSK_KF3CT_MMP9: BioMAP Diversity Plus: KF3CT Assay for Matrix Metallopeptidase 9 (MMP9) Biomarker Activity (AID 2283074); settings: primary human keratinocytes with fibroblasts; actives raise or lower the signal;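 as to AC50: MMP9 protein level quantified by ELISA in the co-culture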
How it was run: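 Values come from bidirectional fitting relative to DMSO of MMP-9 levels, which were measured by ELISA. Measurements were taken 24 h after chemical dosing of a keratinocyte and foreskin fibroblast co-culture.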

[6] = read-out: urokinase plasminogen activator (uPA), PLAU (gene 5328); assay: BSK_KF3CT_uPA: BioMAP Diversity Plus: KF3CT Assay for urokinase plasminogen activator (uPA) Biomarker Activity (AID 2283075); settings: primary human keratinocytes with fibroblasts; actives raise or lower the signal
How it was run: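 Values derive from bidirectional fitting against DMSO controls. Keratinocyte/foreskin fibroblast co-cultures received chemical; 24 h later uPA was detected by ELISA, with SRB total-protein staining in parallel wells for overt cytotoxicity.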

[7] = read-out: CD40, CD40 (gene 958); assay: BSK_LPS_CD40: BioMAP Diversity Plus: LPS Assay for CD40 Biomarker Activity (AID 2283076); settings: primary human HUVEC with PBMC; actives raise or lower the signal
How it was run: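 In the LPS system of human endothelial cells with peripheral blood mononuclear cells, CD40 levels were read by ELISA 24 h post-treatment. Signal changes in either direction were fitted against the DMSO baseline, with parallel SRB protein staining.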

[8] = read-out: E-selectin (Homo sapiens) (UniProt P16581); assay: BSK_LPS_Eselectin: BioMAP Diversity Plus: LPS Assay for Eselectin Biomarker Activity (AID 2283077); settings: primary human HUVEC with PBMC; actives raise or lower the signal
How it was run: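 E-selectin ELISA on LPS-stimulated endothelial cell/PBMC co-cultures, read 24 h post-treatment; gains and losses fitted against DMSO. Parallel SRB staining (0.1% SRB after 10% TCA fixation, 560 nm) flags overt cytotoxicity.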

[9] = read-out: Interleukin-8 (IL8), CXCL8 (gene 3576); assay: BSK_LPS_IL8: BioMAP Diversity Plus: LPS Assay for Interleukin-8 (IL8) Biomarker Activity (AID 2283078); settings: primary human HUVEC with PBMC; actives raise or lower the signal
How it was run: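 ELISA read-out of IL-8 after 24 h chemical treatment of LPS-activated endothelial/PBMC human primary co-cultures. Changes either up or down relative to DMSO; overt cytotoxicity checked by sulforhodamine B staining in parallel wells.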

[10] = BSK_LPS_SRB: Viability Assessment in the BioMAP Diversity Plus: LPS Assay (AID 2283079); settings: primary human HUVEC with PBMC;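 also: total protein by sulforhodamine B absorbance as a cytotoxicity measure; measured one day after compound addition; fitted in both directions against DMSO so loss or gain of signal counts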
How it was run: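 SRB viability endpoint: cells fixed with 10% TCA, stained with 0.1% SRB, read at 560 nm, 24 h post-dose. HUVEC/PBMC co-culture; signal change in either direction scored relative to DMSO.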

[11] = read-out: Interleukin-1 alpha (IL1a), IL1A (gene 3552); assay: BSK_LPS_IL1a: BioMAP Diversity Plus: LPS Assay for Interleukin-1 alpha (IL1a) Biomarker Activity (AID 2283080); settings: primary human HUVEC with PBMC; actives raise or lower the signal
How it was run: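 Readout is IL-1a level by ELISA, 24 h post-dose, fitted as gain or loss relative to DMSO. System: LPS-activated human primary co-culture of vascular endothelium and peripheral blood mononuclear cells, with parallel SRB total-protein cytotoxicity.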

[12] = read-out: Monocyte Chemoattractant Protein-1 (MCP1), CCL2 (gene 6347); assay: BSK_LPS_MCP1: BioMAP Diversity Plus: LPS Assay for Monocyte Chemoattractant Protein-1 (MCP1) Biomarker Activity (AID 2283081); settings: primary human HUVEC with PBMC; actives raise or lower the signal;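 as to AC50: secreted MCP-1 protein quantified by ELISA in culture supernatant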
How it was run: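 Secreted MCP-1 read by ELISA at 24 h post-dosing in an LPS-activated co-culture of endothelial cells with peripheral blood mononuclear cells. Fits run in both directions, DMSO as baseline; parallel SRB staining tracks overt cytotoxicity.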

[13] = BSK_LPS_PGE2: BioMAP Diversity Plus: LPS Assay for Prostaglandin E2 (PGE2) Biomarker Activity (AID 2283082); settings: primary human HUVEC with PBMC; actives raise or lower the signal;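 as to AC50: secreted prostaglandin E2 measured by ELISA in LPS-stimulated co-culture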
How it was run: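 Primary human endothelial cells and blood mononuclear cells, co-cultured with LPS, receive test chemical; PGE2 ELISA follows at 24 h, with SRB-stained parallel cultures flagging cytotoxicity.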

[14] = read-out: Macrophage colony-stimulating factor (MCSF), CSF1 (gene 1435); assay: BSK_LPS_MCSF: BioMAP Diversity Plus: LPS Assay for Macrophage colony-stimulating factor (MCSF) Biomarker Activity (AID 2283083); settings: primary human HUVEC with PBMC; actives raise or lower the signal
How it was run: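 Bidirectional fitting against DMSO was applied to M-CSF levels read by ELISA at 24 h post-dose. The system pairs human umbilical vein endothelium with peripheral blood mononuclear cells; parallel SRB staining tracked cytotoxicity.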

[15] = read-out: Tissue Factor, F3 (gene 2152); assay: BSK_LPS_TissueFactor: BioMAP Diversity Plus: LPS Assay for Tissue Factor Biomarker Activity (AID 2283084); settings: primary human HUVEC with PBMC; actives raise or lower the signal
How it was run: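 Compound was added to an endothelial cell/PBMC co-culture, and after 24 h tissue factor (CD142) was read by ELISA. Gain or loss of signal was fitted against a DMSO baseline, and parallel SRB staining (560 nm) tracked overt cytotoxicity.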

[16] = read-out: Tumor necrosis factor (Homo sapiens) (UniProt P01375); assay: BSK_LPS_TNFa: BioMAP Diversity Plus: LPS Assay for Tumour Necrosis Factor alpha (TNFa) Biomarker Activity (AID 2283085); settings: primary human HUVEC with PBMC; actives raise or lower the signal;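 as to AC50: TNFa protein level quantified by ELISA in the co-culture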
How it was run: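 ELISA-based TNFa endpoint in a human endothelial–PBMC co-culture sampled 24 h post-exposure. Curves were fitted in both directions using DMSO as baseline of activity.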

[17] = read-out: Vascular cell adhesion molecule 1 (VCAM1), VCAM1 (gene 7412); assay: BSK_LPS_VCAM1: BioMAP Diversity Plus: LPS Assay for Vascular cell adhesion molecule 1 (VCAM1) Biomarker Activity (AID 2283086); settings: primary human HUVEC with PBMC; actives raise or lower the signal
How it was run: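 Measured by ELISA: VCAM-1 in LPS-activated HUVEC/PBMC co-cultures 24 h after treatment. Values reflect bidirectional fitting with DMSO as baseline.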

[18] = read-out: CD38, CD38 (gene 952); assay: BSK_SAg_CD38: BioMAP Diversity Plus: SAg Assay for CD38 Biomarker Activity (AID 2283087); settings: primary human HUVEC with PBMC; actives raise or lower the signal
How it was run: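 Measures CD38 on a human endothelial/PBMC co-culture driven by SEB and TSST-1, 24 h after compound exposure, using ELISA with fluorescence detection; DMSO defines baseline for bidirectional curve fitting.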

[19] = read-out: CD40, CD40 (gene 958); assay: BSK_SAg_CD40: BioMAP Diversity Plus: SAg Assay for CD40 Biomarker Activity (AID 2283088); settings: primary human HUVEC with PBMC; actives raise or lower the signal
How it was run: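 CD40 is measured by fluorescence ELISA in an endothelial/PBMC primary human co-culture at 24 h post-dose. Fitting is bidirectional, DMSO baseline. Parallel SRB staining (560 nm) flags cytotoxicity.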

[20] = read-out: Transforming growth factor beta 1 (TGFb1), TGFB1 (gene 7040); assay: BSK_KF3CT_TGFb1: BioMAP Diversity Plus: KF3CT Assay for Transforming growth factor beta 1 (TGFb1) Biomarker Activity (AID 2283072); settings: primary human keratinocytes with fibroblasts; actives raise or lower the signal
How it was run: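 TGF-b1 ELISA on a 24 h dosed co-culture of human keratinocytes and foreskin fibroblasts; cytotoxicity tracked in parallel cultures by SRB staining.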

Measured: AC50

E-selectin (Homo sapiens), sequence (P16581 whole entry, looked up): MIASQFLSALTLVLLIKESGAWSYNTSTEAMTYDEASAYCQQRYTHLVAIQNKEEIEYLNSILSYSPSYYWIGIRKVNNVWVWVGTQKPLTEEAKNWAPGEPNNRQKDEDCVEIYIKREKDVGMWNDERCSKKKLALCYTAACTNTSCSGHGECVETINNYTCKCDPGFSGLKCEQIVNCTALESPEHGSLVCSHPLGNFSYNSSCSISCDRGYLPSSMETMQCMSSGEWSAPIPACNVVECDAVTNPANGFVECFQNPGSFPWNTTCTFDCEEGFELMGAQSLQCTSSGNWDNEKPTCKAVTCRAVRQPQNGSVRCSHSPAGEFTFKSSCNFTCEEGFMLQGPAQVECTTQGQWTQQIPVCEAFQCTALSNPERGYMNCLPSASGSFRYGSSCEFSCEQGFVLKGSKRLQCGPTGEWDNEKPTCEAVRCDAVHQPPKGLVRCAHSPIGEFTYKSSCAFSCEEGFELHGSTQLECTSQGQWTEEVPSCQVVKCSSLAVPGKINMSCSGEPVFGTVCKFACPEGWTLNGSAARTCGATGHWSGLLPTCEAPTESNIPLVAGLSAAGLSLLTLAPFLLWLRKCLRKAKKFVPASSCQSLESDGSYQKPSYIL
Tumor necrosis factor (Homo sapiens), sequence (P01375 whole entry, looked up): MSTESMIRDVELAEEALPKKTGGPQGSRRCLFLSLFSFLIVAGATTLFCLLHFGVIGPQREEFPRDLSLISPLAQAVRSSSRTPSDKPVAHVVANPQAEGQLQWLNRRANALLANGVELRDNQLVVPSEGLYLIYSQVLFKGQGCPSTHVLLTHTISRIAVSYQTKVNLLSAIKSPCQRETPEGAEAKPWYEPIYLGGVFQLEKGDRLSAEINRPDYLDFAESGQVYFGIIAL

O=C(O)C(F)(F)C(F)(F)C(=O)O
not listed: [20]
inactive: all other assays above

O=S(=O)(F)C(F)(F)C(F)(F)C(F)(F)C(F)(F)C(F)(F)C(F)(F)C(F)(F)C(F)(F)F
not listed: [6] | [20]
inactive: all other assays above

COP(N)(=S)OC
not listed: [2]
inactive: all other assays above

O=S1(=O)OCC2C(CO1)C1(Cl)C(Cl)=C(Cl)C2(Cl)C1(Cl)Cl (configuration not stated)
active: [20] 35.6 µM | [12] 10.5 µM
not listed: [5] | [6]
inactive: all other assays above

CCCCCCCc1ccc(O)cc1
active: [1] 30.7 µM | [3] 32.2 µM | [20] 31.7 µM | [4] 29.6 µM | [5] 30.5 µM | [7] 30.9 µM | [8] 35.8 µM | [9] 35.1 µM | [10] 37.2 µM | [11] 31.2 µM | [12] 36.5 µM | [13] 2.95 µM | [14] 32 µM | [15] 38.1 µM | [16] 30.8 µM | [17] 36.2 µM | [18] 35.7 µM | [19] 35.6 µM

O=[N+]([O-])c1ccccc1
not listed: [4] | [5] | [6]
inactive: all other assays above

ClC(Cl)(Cl)c1ccccc1
not listed: [5] | [6]
inactive: all other assays above
